G9a inh: qHTS Assay for Inhibitors of Histone Lysine Methyltransferase G9a. actives 8.8% (n = 350,000). Potency, µM (doses to about 102 µM), without a hit: top-dose activity, negative = inhibition, actives largely listed as inhibitors. AID 504332, 2011. Histone-lysine N-methyltransferase EHMT2 (Homo sapiens), Q96KQ7. G9a H3K9 monomethylation, AlphaScreen, 2 h; also: % is scaled to controls: 0 for no effect and ±100 for the full control effect; nearly all actives have a fitted effect of over 75% in size
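AlphaScreen detection with an anti-monomethyl H3K9 antibody quantified product after a 2 h room-temperature reaction containing 500 nM biotinylated H3K9 peptide, 20 µM SAM and 20 nM enzyme, which had been preincubated 15 min with compound.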
GLS inhibitor: qHTS for Inhibitors of Glutaminase (GLS) | GLS enzymatic activity, qHTS titration | AID 624170, 2012 | Glutaminase kidney isoform, mitochondrial (Homo sapiens), O94925 | Potency, µM (series often up to 45.5 µM), without a hit: at the highest dose activity change, negative = inhibition, usual class: inhibitors | actives 0.21% (n = 410,000); also: % is scaled to controls: 0 for no effect and ±100 for the full control effect
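Coupled fluorescence readout: glutamate oxidase/HRP/Amplex Red detect glutamate formed by hKGA from L-glutamine (1 mM solution added). Buffer 45 mM KH2PO4 pH 8.2, 0.02% Tween-20; reads at t0 and 30 min RT.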
HP1b chromo inh: HTS for Inhibitors of HP1-beta Chromodomain Interactions with Methylated Histone Tails. Chromobox protein homolog 1 (Homo sapiens), P83916. AlphaScreen HP1-beta / biotin-H3K9me3 peptide binding. actives 0.56% (n = 390,000). Potency, µM (series often up to 114 µM), inactives show at the top dose activity change, negative = inhibition, most hits filed as inhibitors; also: nearly all actives have a fitted effect of over 70% in size
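Compound inhibition of the preformed complex between 50 nM HP1-beta and 50 nM biotinylated H3K9me3 peptide was read by AlphaScreen. Buffer was PBS pH 7.4 with 0.01% Tween-20. Incubations ran 30 min at room temperature, with 10 ug/mL donor/acceptor beads.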
BAZ2B inh: qHTS Assay for Inhibitors of BAZ2B | Potency, µM (top dose mostly 114 µM), for inactives: top-dose activity change, negative = inhibition, hits mostly inhibitors | AlphaScreen BAZ2B-H3K14Ac peptide displacement | AID 504333, 2011 | actives 4.4% (n = 360,000) | Bromodomain adjacent to zinc finger domain protein 2B (Homo sapiens), Q9UIF8; also: % is scaled to controls: 0 for no effect and ±100 for the full control effect; nearly all actives have a fitted effect of over 60% in size
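AlphaScreen displacement: compounds (up to 110uM) incubated 30 min at room temperature with a preformed 50 nM BAZ2B/50 nM biotinylated H3K14Ac peptide complex in PBS pH 7.4 with Tween-20. Donor and acceptor beads at 10 ug/mL final added, 20 min light-protected before reading.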
JMJD2A Tudor inh: qHTS Assay for Inhibitors of JMJD2A-Tudor Domain; AlphaScreen JMJD2A-Tudor / H3K4me3 peptide binding; Potency, µM (highest dose often 114 µM), inactives show top-dose activity change, negative = inhibition, actives largely listed as inhibitors; actives 4.4% (n = 390,000); AID 504339, 2011; also: % is scaled to controls: 0 for no effect and ±100 for the full control effect; nearly all actives have a fitted effect of over 50% in size
Target sequence (O75164 whole entry, looked up, the tested form may be a part): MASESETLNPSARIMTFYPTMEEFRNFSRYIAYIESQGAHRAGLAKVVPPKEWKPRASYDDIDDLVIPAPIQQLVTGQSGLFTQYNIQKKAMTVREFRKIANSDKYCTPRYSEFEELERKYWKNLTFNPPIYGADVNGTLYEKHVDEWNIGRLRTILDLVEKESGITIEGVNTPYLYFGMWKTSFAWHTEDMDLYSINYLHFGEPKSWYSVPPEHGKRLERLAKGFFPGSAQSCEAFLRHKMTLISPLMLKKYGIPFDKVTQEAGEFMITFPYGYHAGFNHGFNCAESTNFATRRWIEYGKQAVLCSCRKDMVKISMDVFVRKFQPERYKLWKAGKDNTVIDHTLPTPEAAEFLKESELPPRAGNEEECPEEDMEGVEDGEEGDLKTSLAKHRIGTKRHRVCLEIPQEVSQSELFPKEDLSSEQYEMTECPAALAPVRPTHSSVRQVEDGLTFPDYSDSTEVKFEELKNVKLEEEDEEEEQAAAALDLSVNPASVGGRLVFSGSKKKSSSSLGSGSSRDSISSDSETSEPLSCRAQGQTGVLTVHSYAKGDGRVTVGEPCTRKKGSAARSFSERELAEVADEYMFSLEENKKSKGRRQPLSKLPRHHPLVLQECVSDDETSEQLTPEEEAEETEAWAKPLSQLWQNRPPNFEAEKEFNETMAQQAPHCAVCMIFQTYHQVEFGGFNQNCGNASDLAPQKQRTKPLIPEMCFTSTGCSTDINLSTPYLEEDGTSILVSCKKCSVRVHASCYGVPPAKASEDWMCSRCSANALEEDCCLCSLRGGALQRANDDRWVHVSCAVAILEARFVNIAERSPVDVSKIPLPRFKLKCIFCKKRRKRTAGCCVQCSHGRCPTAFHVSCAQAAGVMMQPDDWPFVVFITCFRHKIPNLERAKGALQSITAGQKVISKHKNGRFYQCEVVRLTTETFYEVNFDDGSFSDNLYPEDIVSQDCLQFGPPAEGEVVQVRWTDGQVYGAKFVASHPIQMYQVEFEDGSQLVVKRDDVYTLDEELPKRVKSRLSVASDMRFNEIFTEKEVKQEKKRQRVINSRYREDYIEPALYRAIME
The depositor's hits bear a star; [ ] = another dose, or the depositor's remark. Hits are enriched below; roughly 10% of the tested compounds scored in any of these assays. Calls follow the shape of the dose curve; as a rule, active = well fitted curve in the direction sought with a large enough effect; inconclusive = small, poorly fitted or top-dose-only effect, or another doubt; inactive = no such curve, though single readings can be large; an effect the other way counts as inactive or inconclusive. Potency is read from the fitted curve at half-maximal effect.

How did COC(=O)c1ccc2nc(-c3ccccc3)c(Cc3ccc(C)cc3)n2c1 do in these assays?
GLS inhibitor: 2.1%

Results for Cc1cccc(OCC(=O)N2CCC(N3CCCCCC3)CC2)c1 ?
G9a inh: inconclusive; HP1b chromo inh: inconclusive; BAZ2B inh: inconclusive; JMJD2A Tudor inh: 3.16µM*

How did CC(C)(C)OC(=O)N1C[C@H](O)C[C@H]1C(=O)OCC(=O)c1ccc([N+](=O)[O-])cc1 do in these assays?
GLS inhibitor: 39.7%; HP1b chromo inh: 8.0%; BAZ2B inh: -6.3%; JMJD2A Tudor inh: inconclusive

Results for OC(COc1ccc(C2C=CCC2)cc1)CN1CCCCC1 (stereo unspecified) ?
G9a inh: 39.8µM*; GLS inhibitor: -1.7%; HP1b chromo inh: -18.5%; BAZ2B inh: -3.5%; JMJD2A Tudor inh: -28.8%

What do the screens show for `COc1cccc(C(=O)CSc2nnc(CNS(=O)(=O)c3ccc(C)cc3)n2C)c1`?
G9a inh: 3.16µM*; GLS inhibitor: -5.1%; HP1b chromo inh: inconclusive; BAZ2B inh: -3.3%; JMJD2A Tudor inh: 20µM*

What do the screens show for `Cn1c(=O)c2ccccc2n(CC(=O)N2CCCc3ccccc32)c1=O`?
G9a inh: -5.2%; GLS inhibitor: 0.8%; HP1b chromo inh: 22.3%; BAZ2B inh: -6.8%; JMJD2A Tudor inh: -13.4%

Results for CCN(CC)CCNC(=O)c1c(O)c2c([nH]c1=O)CCCC2 ?
G9a inh: 79.4µM*; GLS inhibitor: 0.0%; HP1b chromo inh: 21.8%; BAZ2B inh: -6.3%; JMJD2A Tudor inh: -19.4%

How did OCCN1CCN(c2nc(-c3ccccc3)nc3c2oc2ccccc23)CC1 do in these assays?
G9a inh: -8.8%; GLS inhibitor: 5.0%; HP1b chromo inh: -1.5%; BAZ2B inh: -5.2%; JMJD2A Tudor inh: -16.4%

How did CN1CCN(c2ncc3nc(-c4cccc(C#N)c4)c(=O)n(CCC#N)c3n2)CC1 do in these assays?
G9a inh: 9.8%[0.501 µM]

Results for N#Cc1c(-c2ccccc2)no[n+]1[O-] ?
G9a inh: 21.5%[12.7 µM]

How did O=C(c1cccc(S(=O)(=O)N2CCCCC2)c1)N1CCN(c2ccccc2)CC1 do in these assays?
G9a inh: -7.3%; GLS inhibitor: 13.2%; HP1b chromo inh: -4.9%; BAZ2B inh: -23.7%; JMJD2A Tudor inh: -20.7%

What do the screens show for `Cc1ccccc1-c1cncnc1NCc1cccnc1`?
G9a inh: -6.1%[0.501 µM]

What do the screens show for `CCOC(=O)N1CCN(Cc2ccc3ccccc3c2)CC1`?
GLS inhibitor: -5.9%; HP1b chromo inh: inconclusive; BAZ2B inh: inconclusive; JMJD2A Tudor inh: 25.1µM*

How did O=C(NC(=S)NCc1ccccc1)c1ccccc1 do in these assays?
G9a inh: 44.7µM*; GLS inhibitor: 1.9%; HP1b chromo inh: 30.4%; BAZ2B inh: -25.5%; JMJD2A Tudor inh: -21.5%

How did CCN(CC)S(=O)(=O)c1ccc(N2CCOCC2)c(NC(=O)c2cc(C)cc(C)c2)c1 do in these assays?
G9a inh: -0.4%[59 µM]; GLS inhibitor: 7.7%; HP1b chromo inh: 9.1%; BAZ2B inh: 10.4%; JMJD2A Tudor inh: -8.7%

Results for CN1CCN(S(=O)(=O)c2ccccc2)CC1 ?
G9a inh: 7.4%; GLS inhibitor: -5.1%; HP1b chromo inh: 22.3%; BAZ2B inh: -4.5%; JMJD2A Tudor inh: -17.7%

Results for CCC(C)NC(=O)C1=CC(c2ccc3c(c2)OCO3)=NS(=O)(=O)N1C (stereo unspecified) ?
G9a inh: -5.8%[59 µM]; GLS inhibitor: -0.4%; HP1b chromo inh: 50.4%; BAZ2B inh: -8.9%; JMJD2A Tudor inh: -4.3%

How did COc1cc(/C=C2/C(=O)N(c3ccc([N+](=O)[O-])cc3)N=C2N2CCOCC2)ccc1O do in these assays?
G9a inh: -41.8%; GLS inhibitor: inconclusive; HP1b chromo inh: inconclusive; BAZ2B inh: inconclusive; JMJD2A Tudor inh: -7.4%[11.4 µM]

How did CC(=O)Nc1cccc(-c2csc(NCc3ccccc3)n2)c1 do in these assays?
G9a inh: 11.2µM*; GLS inhibitor: 12.2%; HP1b chromo inh: inconclusive; BAZ2B inh: 20µM*; JMJD2A Tudor inh: 12.6µM*

What do the screens show for `CC(=O)Nc1nc2n(n1)C(c1ccc(F)cc1)C=C(c1ccccc1)N2` (stereo unspecified)?
G9a inh: 8.91µM*; GLS inhibitor: inconclusive; HP1b chromo inh: 24.5%; BAZ2B inh: 22.4µM*; JMJD2A Tudor inh: inconclusive

What do the screens show for `O=C(CNCc1ccco1)Nc1ccc(Oc2ccccc2)cc1`?
G9a inh: 14.1µM*; GLS inhibitor: -6.3%; HP1b chromo inh: 7.4%; BAZ2B inh: 50.1µM*; JMJD2A Tudor inh: 17.8µM*

How did CC(=O)C1=C(O)C(=O)N(c2ccc(O)cc2)C1c1ccccc1Cl (stereo unspecified) do in these assays?
G9a inh: inconclusive; GLS inhibitor: 1.9%; HP1b chromo inh: inconclusive; BAZ2B inh: -13.8%; JMJD2A Tudor inh: -11.0%

How did CN1CCN(c2cc3c(cc2F)c(=O)c(C(=O)O)cn3-c2ccc(F)cc2)CC1 do in these assays?
G9a inh: inconclusive; GLS inhibitor: 0.9%

How did COc1ccccc1OCCC(=O)OCC(=O)c1[nH]c(C)c(C(C)=O)c1C do in these assays?
G9a inh: inconclusive; GLS inhibitor: -4.0%; HP1b chromo inh: 40.4%; BAZ2B inh: inconclusive; JMJD2A Tudor inh: -18.5%

How did C=CCN(CC=C)c1cnn(-c2nc3ccccc3[nH]2)c(=O)c1Cl do in these assays?
G9a inh: inconclusive; GLS inhibitor: 5.4%; HP1b chromo inh: 32.6%; BAZ2B inh: inconclusive; JMJD2A Tudor inh: -20.5%

Results for CCc1sc(C(=O)Nc2cccc(-n3cnnn3)c2)cc1C ?
G9a inh: 27.4%[12.7 µM]; GLS inhibitor: -3.9%; HP1b chromo inh: 30.1%; BAZ2B inh: 1.7%; JMJD2A Tudor inh: -1.0%

Results for Cc1ccc(-c2nc(Nc3ccc(N4CCOCC4)cc3)c3ccccc3n2)cc1 ?
GLS inhibitor: -25.4%; HP1b chromo inh: inconclusive; BAZ2B inh: 31.6µM*; JMJD2A Tudor inh: 39.8µM*

How did C#CCOCCOCCOCCNc1nc(N2CCN(C(=O)[C@H](CCCCN)n3cc([C@@H](N)[C@H](C)CC)nn3)CC2)nc(N2CCN(C(=O)[C@H](CCC(=O)O)n3cc([C@@H](N)CCSC)nn3)CC2)n1 do in these assays?
GLS inhibitor: 1.2%; HP1b chromo inh: 15.9%; JMJD2A Tudor inh: 79.4µM*

Screening data (PubChem)
